Measurements from article PMC5540273 (PLoS ONE, 2017).

Experiments:
Conditions in all cases: concentration: 1 μM, replicates: in singlicate; n = 1
[1] = test system: T1, PCTK2
T1 construct: gene CDK17

[2] = test system: T2, PCTK3
T2 construct: gene CDK18

[3] = test system: PDGFRA
[4] = test system: PDGFRB
[5] = test system: PDPK1
[6] = test system: PFTAIRE2
[7] = test system: T3, PFTK1
T3 construct: gene CDK14

[8] = test system: PHKG1
[9] = test system: PHKG2
[10] = test system: PIK3C2B
[11] = test system: PIK3C2G
[12] = test system: PIK3CA
[13] = test system: PIK3CB
[14] = test system: PIK3CD
[15] = test system: PIK3CG
[16] = test system: T4, PIK4CB
T4 construct: gene PI4KB

[17] = test system: PIKFYVE
[18] = test system: PIM1
[19] = test system: PIM2
[20] = test system: PIM3
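Further: KINOMEscan kinase panel screen.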

Structure (SMILES) | %Inh [1] [%] | %Inh [2] [%] | %Inh [3] [%] | %Inh [4] [%] | %Inh [5] [%] | %Inh [6] [%] | %Inh [7] [%] | %Inh [8] [%] | %Inh [9] [%] | %Inh [10] [%] | %Inh [11] [%] | %Inh [12] [%] | %Inh [13] [%] | %Inh [14] [%] | %Inh [15] [%] | %Inh [16] [%] | %Inh [17] [%] | %Inh [18] [%] | %Inh [19] [%] | %Inh [20] [%]
Cl.O=C(Nc1ccc(Oc2ccc3[nH]c(NC(=O)c4ccco4)nc3c2)cc1)Nc1cc(C(F)(F)F)ccc1F [GW683134] | 0 | 8 | 92.6 | 100 | 14 | 27 | 14 | 0 | 0 | 100 | 0 | 100 | 0 | 8 | 99.9 | 18 | 0 | 0 | 0 | 0
Cc1cccc(Nc2nc(NCCN)ncc2C(N)=O)c1 [GSK1292139] | 0 | 0 | 51 | 89 | 0 | 16 | 0 | 42 | 63 | 0 | 0 | 0 | 0 | 2 | 2 | 22 | 0 | 28 | 35 | 58
Cc1ccc(-c2ccc3occ(-c4ccc(S(C)=O)cc4)c3c2)nn1 (centres unmarked) | 0 | 0 | 0 | 0 | 16 | 0 | 6 | 0 | 16 | 0 | 18 | 0 | 0 | 2 | 8 | 0 | 3 | 4 | 9 | 4
Fc1cc(Cl)ccc1Nc1ccnc2cc(-c3ccc(CN4CCOCC4)o3)ccc12 [GW560109] | 0 | 0 | 99.6 | 100 | 8 | 12 | 0 | 13 | 0 | 0 | 0 | 0 | 0 | 21 | 0 | 16 | 5 | 0 | 0 | 0
Cc1ccc(C)c(NC(=O)Nc2ccc(C)c(-c3ccc(C(=O)Nc4ccncc4)cc3)c2)c1 [GSK1398473] | 0 | 23 | 80 | 100 | 2 | 12 | 14 | 0 | 0 | 0 | 0 | 0 | 0 | 0 | 0 | 8 | 0 | 16 | 0 | 1
Cc1ccccc1CC(=O)N1CCc2cc(-c3cn(C)c4ncnc(N)c34)ccc21 [GSK2603346] | 0 | 3 | 64 | 99.4 | 67 | 5 | 3 | 0 | 0 | 77 | 0 | 0 | 0 | 25 | 0 | 0 | 0 | 0 | 0 | 0
O=C(Nc1n[nH]c2cc(-c3cccs3)ccc12)C1CC1 [SB-731284] | 33 | 38 | 73 | 83 | 0 | 0 | 33 | 0 | 17 | 7 | 1 | 3 | 35 | 0 | 27 | 0 | 9 | 0 | 0 | 0
Cl.N#CCc1ccc(Nc2nccc(Nc3ccc(Oc4ccccc4)cc3)n2)cc1 [GW639905] | 0 | 8 | 31 | 99.6 | 17 | 4 | 0 | 0 | 0 | 0 | 7 | 0 | 0 | 0 | 0 | 0 | 13 | 0 | 0 | 0
CNc1nccc(-c2ccc3c(N)n[nH]c3c2)n1 [GSK2206003] | 19 | 18 | 13 | 77 | 62 | 16 | 10 | 6 | 43 | 0 | 1 | 0 | 0 | 0 | 17 | 0 | 0 | 18 | 0 | 13
O=C(O)C(F)(F)F.O=c1[nH]ccc2nc(N[C@@H]3CCNC3)nc(Nc3cc(Cl)cc(Cl)c3)c12 [GSK2188764] | 22 | 25 | 46 | 94.8 | 76 | 20 | 27 | 96.1 | 94.7 | 13 | 18 | 7 | 25 | 43 | 53 | 56 | 20 | 44 | 0 | 66
CN(c1ccc(NC(=O)N2CCN(CCCN3CCOCC3)CC2)cc1)c1ccnc(Nc2ccc(CS(C)(=O)=O)cc2)n1.Cl [GW830899] | 10 | 0 | 73 | 99.4 | 2 | 14 | 0 | 40 | 0 | 0 | 0 | 0 | 0 | 0 | 0 | 100 | 0 | 16 | 0 | 0
Fc1cc(Cl)ccc1Nc1ccnc2cc(-c3ccc(CN4CCSCC4)o3)ccc12 [GW560106] | 0 | 8 | 99.1 | 100 | 0 | 6 | 11 | 1 | 0 | 0 | 0 | 0 | 0 | 9 | 0 | 0 | 1 | 8 | 0 | 0
CCn1cnc2c(NCc3ccccc3)ncnc21 [SKF-96418] | 0 | 0 | 0 | 0 | 0 | 0 | 0 | 0 | 0 | 0 | 0 | 0 | 0 | 0 | 0 | 4 | 23 | 21 | 0 | 0
Cc1cccc(Nc2nc(N[C@H]3CCCC[C@H]3N)ncc2C(N)=O)c1.Cl [GSK986310] | 17 | 24 | 12 | 80 | 3 | 24 | 29 | 33 | 44 | 0 | 0 | 0 | 0 | 0 | 3 | 0 | 0 | 43 | 56 | 88
Cc1nn2c(=O)cc(N3CCO[C@H](C)C3)nc2n1Cc1cccc(Cl)c1Cl [GSK2373693] | 0 | 8 | 1 | 65 | 0 | 9 | 5 | 0 | 0 | 99.4 | 89 | 23 | 0 | 100 | 94 | 11 | 8 | 10 | 0 | 0
N#CC1(c2cccc(C(=O)Nc3cccc(Oc4ccc5nc(NC(=O)C6CC6)sc5n4)c3)c2)CC1 | 0 | 1 | 99.7 | 100 | 49 | 0 | 9 | 0 | 19 | 0 | 0 | 0 | 0 | 0 | 0 | 0 | 0 | 0 | 17 | 7
